# According to the supplement of paper PMC8728848:
# Many of the other results were omitted from the sample, so the strongest signals are more common in it than they were.
# B1: TAL6-6LysM (Trichoderma atroviride) (protein)
# chain: AASKLGVPQPAQRDQVNCQLYAVQPNDNCIDISSKNNITYAQLLSWNPSLSSTCSNLASLNSSSICVSNPKGTFSISSNTVGATDIATTTAPVPSPTLDQTTSRCAKYYQVSDGDDCSHLTAQFAITLKDFIFLNSEVWQNCTNLELGYYYCVEPVGYISTYPGYLPTATTKPFNQTSATSLPYDGDPWARFSSNSSVIPIANGTRVDCYSYVYVKNLTENLFADCWNMASMYEITREELVLWNPSLGNDGSSGSNLSGAEASQVASSIAIPTTAPSSITTNLYTYPCTVAANISYCVALVSSTGALPTNTAPPGPHASGEISNCTAWFAPEAYDTCKSILDIFEMSFANFYKMNPSVGPDCSGLAVGTNYCVSTYPNGEDPNDDWDGDDSIPSISPTGIITPTPTQSGMVSNCNKFYDVHSNDGCSAIASSQHVDLSSLYKWNPAIKTDCSGLQASVYVCIGILTTSMSTTSKLPTTTSKPSTTSKPPTGITTPTPTQSGMVKNCNKFYDVHSGDGCSAIASSQKVNLSSFYLWNPAVKTDCSGLQASVFVCIGTLTTSMSTTTSKLPTTTSKPSTTSKPPTGIITPTPTQNGMVKNCNKFYDVHSGDGCSAIASSQKVNLSSFYLWNPAVKTDCSGLQASVFVCVGTATTTTAAGITTPTPTQSGMVSGCNKFYDVHAGDGCSAIASSQKIALSSLYKWNPAVKTDCSGLQASVYICIGVGNAAAARVTGAAASFLEQKLISEEDLNSAVDHHHHHH
# Experiments:
# Experiment in all cases: glycan array binding signal (z-score within array); higher = stronger binding
# Conditions in all cases: glycan notation: IUPAC condensed, linker removed
# [1] = molecular target: Fuc(a1-2)Gal(b1-3)GlcNAc(b1-3)Gal(b1-4)Glc
# Outline: (§1)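 Glycan array data were curated from 3228 arrays in the Consortium for Functional Glycomics database and kept only where the protein sequence was available. Glycan names were converted to IUPAC-condensed notation, and columns mapping to the same glycan were averaged. The binding signal is a within-array Z-score, averaged across arrays of the same protein sequence at different concentrations or buffers and across linkers. Negative Z-scores can be read as non-binding.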
# [2] = molecular target: Fuc(a1-2)Gal(b1-3)GlcNAc6S
# Outline: as §1
# [3] = molecular target: Fuc(a1-2)Gal(b1-3)[Fuc(a1-4)]GlcNAc(b1-2)Man(a1-3)[Fuc(a1-2)Gal(b1-3)[Fuc(a1-4)]GlcNAc(b1-2)Man(a1-6)]Man(b1-4)GlcNAc(b1-4)[Fuc(a1-6)]GlcNAc(b1-4)[Fuc(a1-6)]GlcNAc
# Outline: as §1
# [4] = molecular target: Fuc(a1-2)Gal(b1-4)GlcNAc(b1-2)Man
# Outline: as §1
# [5] = molecular target: Fuc(a1-2)Gal(b1-4)GlcNAc(b1-3)[Fuc(a1-2)Gal(b1-4)GlcNAc(b1-6)]GalNAc
# Outline: as §1
# [6] = molecular target: Fuc(a1-2)Gal(b1-4)GlcNAc(b1-6)GalNAc
# Outline: as §1
# [7] = molecular target: Fuc(a1-2)Gal(b1-4)[Fuc(a1-3)]GlcNAc(b1-3)Gal(b1-4)[Fuc(a1-3)]GlcNAc(b1-3)Gal(b1-4)[Fuc(a1-3)]GlcNAc
# Outline: as §1
# Fuc(a1-2)Gal6S(b1-4)Glc = molecular target: Fuc(a1-2)Gal6S(b1-4)Glc
# Outline: as §1
# [8] = molecular target: Fuc(a1-2)[Gal(a1-3)]Gal(b1-4)GlcNAc(b1-3)[Fuc(a1-2)[Gal(a1-3)]Gal(b1-4)GlcNAc(b1-6)]GalNAc
# Outline: as §1
# [9] = molecular target: Fuc(a1-2)[Gal(a1-3)]Gal(b1-4)[Fuc(a1-3)]GlcNAc(b1-3)GalNAc
# Outline: as §1
# [10] = molecular target: Fuc(a1-2)[GalNAc(a1-3)]Gal
# Outline: as §1
# [11] = molecular target: Fuc(a1-2)[GalNAc(a1-3)]Gal(b1-3)GlcNAc(b1-3)GalNAc
# Outline: as §1
# [12] = molecular target: Fuc(a1-2)[GalNAc(a1-3)]Gal(b1-4)[Fuc(a1-3)]GlcNAc(b1-3)GalNAc
# Outline: as §1
# [13] = molecular target: Fuc(a1-3)[GalNAc(b1-4)]GlcNAc
# Outline: as §1
# [14] = molecular target: Gal(a1-3)Gal(b1-4)GlcNAc(b1-2)Man
# Outline: as §1
# [15] = molecular target: Gal(a1-3)Gal(b1-4)GlcNAc(b1-2)Man(a1-3)[Gal(a1-3)Gal(b1-4)GlcNAc(b1-2)Man(a1-6)]Man(b1-4)GlcNAc(b1-4)GlcNAc
# Outline: as §1
# Gal(a1-4)Gal(b1-4)Glc = molecular target: Gal(a1-4)Gal(b1-4)Glc
# Outline: as §1
# Gal(b1-3)Gal = molecular target: Gal(b1-3)Gal
# Outline: as §1
# [16] = molecular target: Gal(b1-3)GalNAc(b1-4)Gal(b1-4)Glc
# Outline: as §1
# Gal(b1-3)GlcNAc(b1-2)Man = molecular target: Gal(b1-3)GlcNAc(b1-2)Man
# Outline: as §1
# [17] = molecular target: Gal(b1-3)GlcNAc(b1-3)GalNAc
# Outline: as §1
# [18] = molecular target: Gal(b1-3)[Fuc(a1-4)]GlcNAc(b1-6)GalNAc
# Outline: as §1
# Gal(b1-4)Gal = molecular target: Gal(b1-4)Gal
# Outline: as §1
# [19] = molecular target: Gal(b1-4)GlcNAc(b1-2)Man(a1-6)[Man(a1-3)]Man(b1-4)GlcNAc(b1-4)GlcNAc
# Outline: as §1
# [20] = molecular target: Gal(b1-4)GlcNAc(b1-3)Gal(b1-3)GalNAc
# Outline: as §1
# [21] = molecular target: Gal3S(b1-4)[Fuc(a1-3)]Glc6S
# Outline: as §1
# Gal3S6S(b1-4)GlcNAc = molecular target: Gal3S6S(b1-4)GlcNAc
# Outline: as §1
# Gal3S6S(b1-4)GlcNAc6S = molecular target: Gal3S6S(b1-4)GlcNAc6S
# Outline: as §1
# Gal6S(b1-4)GlcNAc6S = molecular target: Gal6S(b1-4)GlcNAc6S
# Outline: as §1
# GalNAc(a1-3)Gal = molecular target: GalNAc(a1-3)Gal
# Outline: as §1
binder,measurement,setting,value
B1,glycan array binding signal (z-score),[1],-0.234
same,glycan array binding signal (z-score),[2],0.906
same,glycan array binding signal (z-score),[3],0.449
same,glycan array binding signal (z-score),[4],-0.377
same,glycan array binding signal (z-score),[5],-0.205
same,glycan array binding signal (z-score),[6],3.12
same,glycan array binding signal (z-score),[7],2.68
same,glycan array binding signal (z-score),Fuc(a1-2)Gal6S(b1-4)Glc,-0.385
same,glycan array binding signal (z-score),[8],-0.724
same,glycan array binding signal (z-score),[9],0.955
same,glycan array binding signal (z-score),[10],-0.757
same,glycan array binding signal (z-score),[11],0.204
same,glycan array binding signal (z-score),[12],-0.108
same,glycan array binding signal (z-score),[13],2.99
same,glycan array binding signal (z-score),[14],0.538
same,glycan array binding signal (z-score),[15],0.08
same,glycan array binding signal (z-score),Gal(a1-4)Gal(b1-4)Glc,2.69
same,glycan array binding signal (z-score),Gal(b1-3)Gal,-0.192
same,glycan array binding signal (z-score),[16],-0.503
same,glycan array binding signal (z-score),Gal(b1-3)GlcNAc(b1-2)Man,3.66
same,glycan array binding signal (z-score),[17],-0.729
same,glycan array binding signal (z-score),[18],1.02
same,glycan array binding signal (z-score),Gal(b1-4)Gal,-0.397
same,glycan array binding signal (z-score),[19],0.445
same,glycan array binding signal (z-score),[20],-0.573
same,glycan array binding signal (z-score),[21],2.96
same,glycan array binding signal (z-score),Gal3S6S(b1-4)GlcNAc,2.51
same,glycan array binding signal (z-score),Gal3S6S(b1-4)GlcNAc6S,3
same,glycan array binding signal (z-score),Gal6S(b1-4)GlcNAc6S,-0.018
same,glycan array binding signal (z-score),GalNAc(a1-3)Gal,2.44
